Hits are enriched below; roughly 5.7% of the tested compounds scored in any of these assays.
hgDAF12 agonist = hgDAF-12 agonism, primary luciferase screen. HEK293 GAL4-hgDAF12 UAS-luciferase reporter, agonist luminescence; normalized to butyrate control. activation, % at 6.8 µM. 370,000 tested, 1.8% active;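 active means activation above a cutoff set at the mean of all screened compounds plus 3 SD, cut at about 10% in these data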
ssDAF12 agonist = activates DAF-12 receptor from parasite S. stercoralis; 370,000 tested, 1% active; AID 652126; activation, % at 6.8 µM; HEK293 ssDAF-12/GRIP1 lit1-tk-luc reporter, luminescence; % of 3 µM dafachronic acid response;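 active means activation above the mean over all tested compounds plus 3 SD, cut at about 0.9% in these data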
AHR activator = human AHR activation | activation, % at 5 µM | 320,000 tested, 2.5% active | P35869 | AHR-responsive luciferase reporter cells, luminescence | AID 2796; in the data active means activation above about 47%
DAX1 inh-1 = DAX1 (NR0B1) inhibition, primary screen; HEK293T StAR-luciferase reporter, SF-1/DAX-1 repression relief; 370,000 tested, 1.1% active; inhibition, % at 6.8 µM;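 active means inhibition above the mean over all tested compounds plus 3 SD, cut at about 3.6% in these data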;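 further: higher inhibition means more luminescence from relief of DAX-1 repression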
hcDAF-12 act = H. contortus DAF-12 activation, primary screen. HEK293 hcDAF-12 lit1-tk-luc reporter, luminescence; 0% DMSO, 100% Δ7-dafachronic acid. activation, % at 6.8 µM. 370,000 tested, 1.4% active. AID 652067;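 active means activation above the mean of all tested compounds plus 3 SD, cut at about 5.5% in these data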
DAX1 inh-2 = inhibits human nuclear receptor DAX1; 340,000 tested, 0.99% active; HEK293 Gal4-DAX1 luciferase reporter, luminescence; AID 504766; inhibition, % at 6.75 µM;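 active means inhibition above the mean over all tested compounds plus 3 SD, cut at about 4.2% in these data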;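 further: inhibition shows as a rise in luminescence from relieved DAX1 repression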
Target sequence (P51843 207-470 limits assumed): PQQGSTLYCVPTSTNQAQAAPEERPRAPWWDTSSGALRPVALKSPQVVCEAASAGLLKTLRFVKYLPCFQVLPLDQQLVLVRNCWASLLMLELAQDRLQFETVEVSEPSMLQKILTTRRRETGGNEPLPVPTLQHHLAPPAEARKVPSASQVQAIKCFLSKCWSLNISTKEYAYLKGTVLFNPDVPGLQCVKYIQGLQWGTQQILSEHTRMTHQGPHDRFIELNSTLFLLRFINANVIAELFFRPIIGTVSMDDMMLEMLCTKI
A number is an active result; – = inactive; · = no result given; ! = repeats disagree.

SMILES | hgDAF12 agonist | ssDAF12 agonist | AHR activator | DAX1 inh-1 | hcDAF-12 act | DAX1 inh-2
Cc1cc(N(C)C)ccc1N=Nc1ccc(N)cc1 | – | – | – | – | – | –
COc1cc(SC)ccc1C(=O)NCCc1c[nH]c2ccccc12 | – | – | – | – | – | –
c1ccc(-c2ccccc2-c2nc(-c3cccnc3)no2)cc1 | – | – | – | – | – | –
Cc1ccc(C(=O)Nc2ccc(N3CCN(C)CC3)cc2)cc1C | – | – | – | – | – | 4.7
O=C(CCNC(=O)c1ccccc1Cl)Nc1cc(C(F)(F)F)ccc1N1CCCC1 | – | – | – | – | – | –
Cc1cccc(NC(=S)NNc2ncc(C(F)(F)F)cc2Cl)c1 | – | – | – | – | – | –
O=C(CCCOc1ccccc1)Nc1nncs1 | – | – | – | – | – | –
Cc1ccc(S(=O)(=O)/C(C#N)=C/c2c[nH]c3ccccc23)cc1 | – | – | – | – | – | –
CCOC(=O)CC1C(=O)NCCN1C(=O)c1c(F)cccc1F (configuration not stated) | – | – | – | – | – | –
COC(=O)Nc1nncs1 | – | – | – | – | – | –
Cc1ccc(-c2nnc(NCCCO)c3ccccc23)cc1 | – | – | – | – | – | –
Cn1c(SCC(=O)Nc2ccccc2)nc2c([nH]c3ccccc32)c1=O | – | – | 53 | – | – | –
N/C(=N\OC(=O)c1ccco1)c1cccc(Br)c1 | – | – | – | – | 6.1 | –
CCc1c(C)sc(NC(=S)N2CCN(CC)CC2)c1C(=O)OC | – | – | – | – | – | 5.2
CCc1ccc(NC(=O)CSc2nc3n[nH]c(C)c3c(=N)n2-c2cccc(OC)c2)cc1 | – | – | – | – | – | –
COc1ccc(-n2c(SCC(=O)Nc3cc(C)on3)nc3c([nH]c4ccccc43)c2=O)cc1 | – | 1.1 | – | – | – | –
COc1ccc2ccc(OC)c(/C=N/n3cnnc3)c2c1 | – | – | – | – | – | –
CC1CCc2nn(CC(=O)NCCCN3CCCC3=O)cc2C1 (configuration not stated) | – | – | – | – | – | –
C/C(=N\NC(=O)c1ccc(Cl)cc1)c1ccccn1 | – | – | – | – | – | –
S=C(Nc1ccc(Cl)cc1)Nc1cccc2cnccc12 | – | – | – | – | – | –
COCc1c(C#N)c(NCCc2ccc(F)cc2)nc(C)c1[N+](=O)[O-] | – | – | 75.5 | – | – | –
O=C(O)c1ccc(/C=N/NC(=O)c2cc(-c3ccc4c5c(cccc35)CC4)n[nH]2)cc1 | – | – | 77.9 | – | – | –
O=C(COc1ccc2c(c1)OCO2)Nc1nncs1 | – | – | 69 | – | – | –
N=c1c(C(=O)NC2CCCC2)cc2c(=O)n3ccccc3nc2n1C1CCCC1 | – | – | – | – | – | –
O=C(O)CC/C(=N\Nc1ccc(Cl)cc1)c1cccs1 | – | – | 61 | – | – | –
SMILES | hgDAF12 agonist | ssDAF12 agonist | AHR activator | DAX1 inh-1 | hcDAF-12 act | DAX1 inh-2
CN(C)CCN(C(=O)c1ccc2ccccc2c1)c1nc2cc3c(cc2s1)OCCO3 | – | – | – | 3.7 | – | –
Cc1ccc2[nH]c(=O)c(-c3nc4ccccn4c3NCc3ccco3)cc2c1 | – | – | 47.7 | – | – | –
CC1CCN(CC(=O)c2cccs2)CC1 | – | – | – | – | – | –
O=C(O)c1ccc(/C=N\Nc2ccccn2)cc1 | – | – | – | – | 6.5 | –
O=C(Nc1cccc([N+](=O)[O-])c1)C(=O)N1CCCCC1 | 13 | – | – | – | – | –
CSCC[C@@H](C(=O)O)N1Cc2ccccc2C1=O | – | – | – | – | 6.0 | –
CCCc1cc(C(=O)N/N=C/c2ccc(CC)s2)c2ccccc2n1 | – | – | – | – | – | –
COc1cc(NC(=O)C/C(C)=N/NC(=O)Cc2ccc(Cl)cc2)c(OC)cc1Cl | – | – | 81 | – | – | –
Nn1c(SCC(=O)NC2CCS(=O)(=O)C2)nnc1-c1cccs1 (configuration not stated) | – | – | – | – | – | –
Cn1c(=O)c2c(ncn2CC(=O)Nc2nnc(Cc3ccccc3)s2)n(C)c1=O | – | – | – | – | – | –
O=[N+]([O-])c1ccccc1S(=O)(=O)Oc1ccc(/C=N/n2cnnc2)cc1 | – | 1.2 | – | – | – | –
Cc1onc(-c2ccccc2)c1CNC(=O)C1COc2ccccc2O1 (configuration not stated) | – | – | – | – | – | 4.6
CCOC(=O)c1[nH]c2ccccc2c1NC(=O)C(C)(C)C | – | – | – | – | – | –
CCOC(=O)C1=C(C)Nc2nc3ccccc3n2C1c1ccccc1 (configuration not stated) | – | – | – | – | – | 5.4
O=C(COC(=O)CNC(=O)C1CCCCC1)Nc1ccc(Cl)cc1F | – | – | – | – | – | –
COc1ccc(C(C)c2cc3c(cc2OCC(=O)O)OCO3)cc1 (configuration not stated) | – | – | · | – | – | ·
O=C1CN(C(=O)c2ccc(Br)o2)C(c2ccccc2)c2cc(Cl)ccc2N1 (configuration not stated) | – | – | 66 | – | – | –
COC(=O)c1ccc(Cn2cnc3c(Cl)ncnc32)cc1 | – | – | · | – | – | –
Cc1ccc(S(=O)(=O)N(C)C)cc1NC(=S)Nc1cccc2ccccc12 | – | – | 59 | – | – | –
Nc1ccc2nn(-c3cccc4ccccc34)nc2c1 | – | – | 48 | – | – | –
CCOC(=O)N1CCN(C(=O)c2cc(-c3ccc(OCC)cc3)nc3ccccc23)CC1 | 12 | – | – | – | – | –
Cc1cc(C(=O)Nc2ccc(N3CCCCC3)cc2)no1 | 11.4 | – | – | – | – | –
Cc1cccc(Nc2nnc(SC/C(O)=C(\C#N)c3nc4ccccc4[nH]3)s2)c1C | – | 1.0 | – | – | – | –
Cn1ccsc1=NC(=O)c1ccccc1OC(F)F | – | – | 71 | – | – | –
O=C(CN1C(=O)c2ccccc2S1(=O)=O)NC1CCCCCC1 | 13 | – | – | – | – | 6.2
SMILES | hgDAF12 agonist | ssDAF12 agonist | AHR activator | DAX1 inh-1 | hcDAF-12 act | DAX1 inh-2
O=C1NC[C@H](CCCCN2C[C@H](Cc3ccccc3)N(Cc3ccccc3)C(=O)C2=O)N(CCc2ccccc2)C1=O | – | – | · | 3.8 | – | ·
O=C1CN(C(=O)CSc2nnc(C3CC3)n2-c2ccccc2)c2ccccc2N1 | – | – | – | – | – | –
CCCCCCOC(=O)C(C#N)c1nc2ccccc2nc1N1CCN(C)CC1 (configuration not stated) | – | – | – | – | – | –
CCOC(=O)N1CCC(N2C(=O)c3ccccc3C2Nc2ccc3c(C)cc(=O)oc3c2)CC1 (configuration not stated) | – | – | – | – | – | 5.4
Cc1ccc2nc(-c3ccccc3)cn2c1 | – | – | – | – | – | –
Cc1ccc(NC(=O)NC2CCCCC2)cc1Cl | 12 | – | – | – | – | –
COc1ccc(C2=Nc3ccccc3NC(=O)C2N(C(=O)c2cnc(C)cn2)c2ccc(N3CCOCC3)cc2)cc1 (configuration not stated) | – | – | · | 3.7 | – | ·
S=c1nc(-c2ccccc2)[nH]n1-c1ccccc1 | – | – | 108 | – | – | –
COc1ccc(-c2nn(-c3ccccc3)cc2/C=N/O)cc1OC | – | – | – | – | – | –
COc1ccc(OCc2nc(N)nc(Nc3cccc(C)c3C)n2)cc1 | – | – | – | – | – | –

Assay outcomes: PubChem, The Scripps Research Institute Molecular Screening Center
